# Measurements: PubChem BioAssay (Tox21)
# Records with an inconclusive call do not appear. Calls of active or inactive are those of the source. The call rests on the fitted dose curve; in most records, active means well fitted activation curve with a large enough effect in the repeat runs; inconclusive means weak or mixed curves; inactive means flat fitted curve, though single readings scatter.
# Experiment: A CellTox Green Cytotoxicity Assay to monitor cytotoxicity in HepG2 cells - 8 hour (AID 1224890); further: nearly all actives have a fitted effect of over 45% in size
# Settings: CellTox Green fluorescence; series mostly up to 76.8 µM; cytotoxicity increase: at the top concentration
# Method in brief: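 Fluorescent DNA-binding dye, 600 HepG2 cells/well, 5 h preincubation then compound in DMSO; same plates read at 0–40 h, 37 C.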
# On the % scale 0 is the no-effect control and ±100 the full control effect.
row,SMILES,cytotoxicity increase
1,CC(=O)NC(=O)c1ccccc1O,-7.66% [at 35.3 µM] (inactive)
2,O=C1NC(=O)C2CC=CCC12 (configuration not stated),6.19% (inactive)
3,CC1=NN(c2cccc(S(=O)(=O)O)c2)C(=O)C1,2.97% (inactive)
4,CCCc1nn(C)c2c(=O)[nH]c(-c3cc(S(=O)(=O)N4CCN(C)CC4)ccc3OCC)nc12,-0.55% [at 35.3 µM] (inactive)
5,CN(C)C(=O)Oc1ccc[n+](C)c1,-7.7% [at 35.3 µM] (inactive)
6,C=CC(C)(CCC=C(C)C)OC(=O)CC (configuration not stated),24.6% (inactive)
7,C[N+]12CCC(CC1)C(OC(=O)C(O)(c1ccccc1)c1ccccc1)C2 (configuration not stated),-1.1% [at 35.3 µM] (inactive)
8,Cc1onc(-c2c(Cl)cccc2Cl)c1C(=O)Cl,-0.0521% [at 35.3 µM] (inactive)
9,CCCC(=O)O[C@]1(C(=O)CC)CC[C@H]2[C@@H]3CCC4=CC(=O)CC[C@]4(C)[C@H]3[C@@H](O)C[C@@]21C,8.1% [at 35.3 µM] (inactive)
10,NCCCC[C@H](N[C@@H](CCc1ccccc1)C(=O)O)C(=O)N1CCC[C@H]1C(=O)O,7.12% [at 35.3 µM] (inactive)
11,CC(=O)O[C@@]12CO[C@@H]1C[C@H](O)[C@@]1(C)C(=O)[C@H](O)C3=C(C)[C@@H](OC(=O)[C@H](O)[C@@H](NC(=O)OC(C)(C)C)c4ccccc4)C[C@@](O)([C@@H](OC(=O)c4ccccc4)[C@H]21)C3(C)C,-5.03% [at 35.3 µM] (inactive)
12,COC(=O)C1=C(C)NC(C)=C(C(=O)OC(C)C)C1c1cccc2nonc12 (configuration not stated),-6.26% [at 35.3 µM] (inactive)
13,CC(C)CC(C)(N)C#N (configuration not stated),-0.713% (inactive)
14,CCCCCCCCN1CCCC1=O,-0.769% (inactive)
15,Nc1ccn([C@@H]2O[C@H](CO)[C@@H](O)C2(F)F)c(=O)n1,5.81% [at 35.3 µM] (inactive)
16,NC(=O)N1c2ccccc2CC(=O)c2ccccc21,1.53% [at 35.3 µM] (inactive)
17,CCCCOCCOC(=O)COc1cc(Cl)c(Cl)cc1Cl,-8.54% (inactive)
